The source of these data is PubChem BioAssay AID485344 (National Center for Advancing Translational Sciences (NCATS), 2010).

Hit rate of the full screen: of about 340,000 compounds, about 6,900 (2%) were called active. No stated cut-off is given here; in the data, active means inhibition above about 30%; inactive means below that, where a call was filed. The sample as a whole holds a higher share of actives than the screen did.

D(2) dopamine receptor (Homo sapiens), sequence (P14416 whole entry, looked up): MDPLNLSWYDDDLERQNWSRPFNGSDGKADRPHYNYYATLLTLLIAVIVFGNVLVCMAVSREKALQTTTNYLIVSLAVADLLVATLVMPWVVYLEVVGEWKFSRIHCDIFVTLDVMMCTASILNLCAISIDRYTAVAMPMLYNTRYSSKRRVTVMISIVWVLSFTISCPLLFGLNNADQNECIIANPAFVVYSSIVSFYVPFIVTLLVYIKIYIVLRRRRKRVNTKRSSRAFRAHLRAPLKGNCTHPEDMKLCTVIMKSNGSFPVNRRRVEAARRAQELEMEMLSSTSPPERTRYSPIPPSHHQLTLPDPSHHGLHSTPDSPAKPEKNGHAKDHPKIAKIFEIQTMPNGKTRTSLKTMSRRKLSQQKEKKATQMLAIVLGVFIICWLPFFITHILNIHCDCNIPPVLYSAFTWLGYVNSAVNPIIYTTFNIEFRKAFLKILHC

In this assay the target is D(2) dopamine receptor (Homo sapiens) (UniProt P14416). Briefly: HTS Assay for Allosteric Antagonists of the Human D2 Dopamine Receptor: Primary Screen for Antagonists. Further: 0% is about no effect. The conditions noted are these: HEK293 TREx D2 cells, calcium flux, dopamine EC80; at 10 µM; stronger effect = higher value. Put shortly:
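Read-out: kinetic calcium fluorescence (1 cycle/s) in inducible HEK293 T-REx D2 cells after an EC80 dopamine addition that followed 180 s compound preincubation. Loss of the dopamine response indicates antagonism.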
(Calcium assays in cells follow changes in intracellular calcium, usually with a dye or a luminescent sensor.)
For orientation: inhibition means the drop in the measured response relative to a control, in per cent. For the compound `Cc1cc(C(=O)Nc2nnc(C3CC3)s2)c(C)s1`, the inhibition was 3.85% (inactive).
With `O=C(CN1CCc2ccccc2C1)Nc1cccc(S(=O)(=O)N2CCOCC2)c1`, the inhibition was -6.15% (inactive).
Take `Cc1cc(C)cc(OCC(=O)Nc2ccc(N3CCOCC3)cc2N2CCOCC2)c1`: the inhibition was -19.7% (inactive).
Consider `COc1ccc(C2CC(=O)Oc3ccc(C(C)(C)C)cc32)cc1` (centres undefined), for which the inhibition is 40.2% (active).
With `O=C(CCCN1C(=O)/C(=C\c2ccccc2)SC1=S)Nc1ccccc1O`, the inhibition was -8.37% (inactive).
To `O=C1/C(=C/c2ccc(F)cc2)SC(=S)N1CCCC(=O)N1CCCCC1CCO` (centres undefined) belongs 31.6% (active); to `COC(=O)Cc1cc(=O)n(-c2nc3ccccc3s2)[nH]1`, 36.2% (active).
Then `O=C(CCNC(=O)c1ccc(Br)cc1)NCC(c1ccco1)N1CCCCC1` (centres undefined), with 17% (inactive).
Then `CCOc1ccccc1N1CCN(C(=O)COc2ccc3c(C)cc(=O)oc3c2)CC1`, with 20.8% (inactive); and `COc1ccc(OC)c(CN2CCN(C(=O)CNC(=O)c3cc(C)cc(C)c3)CC2)c1`, with -4.53% (inactive); and `CC1Cc2ccccc2N1C(=O)c1cc2sccc2n1Cc1ccccc1` (centres undefined), with 8.45% (inactive).
As for `COc1cc(CN2CCN(Cc3ccc(C)cc3)CC2)c([N+](=O)[O-])cc1OC`, the inhibition is 88.1% (active).
On to `CC(=O)c1ccc(NC(=O)C2CC(=O)Nc3nc4ccccc4n32)cc1` (centres undefined), for which the inhibition was -1.67% (inactive).
Take `O=S(=O)(Nc1cc(Cl)ccc1N1CCOCC1)c1ccccc1Cl`: the inhibition is -22.2% (inactive).
Then `CCCn1nc(C(=O)OCc2nc(N)nc(Nc3ccccc3C)n2)c2ccccc2c1=O`, with 6.08% (inactive); and `COc1ccc(C2=NN(C(=O)CSc3nc(=O)n4ccc(C)cc4n3)C(c3ccc(C)cc3)C2)cc1` (centres undefined), with -6.53% (inactive).
Then `Cc1ccc(NC(=O)COc2coc(CN3CCc4ccccc4C3)cc2=O)cc1Cl`, with -2.55% (inactive); and `Cc1nc(SCC(=O)NC2CCCCC2C)c(C#N)c(C)c1C` (centres undefined), with -2.83% (inactive); and `O=C1c2ccccc2C(=O)N1CCC#Cc1ccc2cc(C3(O)CCCCC3)oc(=O)c2c1`, with -4.36% (inactive).
Turning to `Cc1ccc([C@@H]2CC=C(C(=O)O)[C@H](c3cccc(Cl)c3)N2S(=O)(=O)c2ccc(C)cc2)cc1`, the inhibition was 10.4% (inactive).
With `CCOc1ccc(NC(=O)CN(C)C(=O)Cn2c(=O)cnc3ccccc32)cc1OCC`, the inhibition is 6.33% (inactive).
With `Cc1ccc(NC(=O)COC(=O)CN2CCCCCC2=O)c(C)c1`, the inhibition is -4.24% (inactive).
To `CC1CCCN(CCOCCOc2ccccc2-c2ccccc2)C1` (centres undefined) belongs 80.4% (active); to `COC(=O)c1ccc(-c2c(-c3ccccc3)ncc3cc(OC)c(OC)cc23)cc1`, -1.67% (inactive); to `O=C(O)CSc1ccc(S(=O)(=O)N2CCCC2)cn1`, -7.84% (inactive).
Then `CCCc1nnc(NC(=O)CN2C(=O)c3ccccc3S2(=O)=O)s1`, with 2.63% (inactive); and `O=C(CN1CCN(c2cccc(Cl)c2)CC1)Nc1ccc(S(=O)(=O)N2CCOCC2)cc1`, with 30.5% (active).
Regarding `Cc1cc(NC(=O)Nc2ccc(Cl)cc2)n(-c2ccccc2)n1`, the inhibition was 40.6% (active).
Then `CC1CCCCC1NC(=O)NC(=O)COC(=O)C1=NN(c2ccccc2)C(=O)CC1` (centres undefined), with -16.5% (inactive).
To `Cc1c(CN2CCC(C)CC2)c(=O)n(-c2ccccc2)n1C` belongs -7.69% (inactive).
To `COc1ccccc1N1CC(O)=C(c2nc3ccccc3s2)C1=N` belongs 16.1% (inactive).
`CC(CCc1ccccc1)NC(=O)c1cnc(Cl)c(Cl)c1` (centres undefined): the inhibition was 43.2% (active).
Then `Cc1cc(F)ccc1NC(=S)NCCc1ccccc1`, with -0.203% (inactive); and `Cc1noc(C)c1S(=O)(=O)N(CC(=O)NCc1ccc(Cl)cc1)c1ccc2c(c1)OCO2`, with 1.26% (inactive).
`Cc1[nH]c2ccccc2c1C(=O)C(C)Sc1nnc(C2CC2)o1` (centres undefined): the inhibition is -40.9% (inactive).
To `CC(C)N(C(=O)CSc1nnc(NC2CC2)s1)c1ccccc1` belongs -9.12% (inactive).
On to `CCNc1c(NS(=O)(=O)c2ccc(C3CCCCC3)cc2)c(=O)oc2ccccc12`, for which the inhibition was 16.7% (inactive).
To `COc1ccc(-n2c(SCC(=O)NCc3cccs3)nnc2-c2ccoc2C)cc1` belongs 42.5% (active).
To `Cc1ccc(/C=C/C(=O)OCC(=O)Nc2cccnc2Cl)cc1` belongs 13% (inactive).
Then `COc1ccc(C(=O)NCc2ccc(C)cc2)cc1S(=O)(=O)N1CCCC1`, with -8.88% (inactive); and `Cc1ccccc1N1CCN(CCCOc2ccc3c(C)cc(=O)oc3c2)CC1`, with 109% (active).
In the case of `CC1CCC(NC(=O)CNC(=O)c2ccc3ccccc3c2)CC1` (centres undefined), the inhibition is -11% (inactive).
To `CC(CCN1CCN=C1N(C)C)c1ccccc1` (centres undefined) belongs 8.97% (inactive).
Then `COC(=O)c1cc(S(=O)(=O)NCC2CCN(Cc3ccc(Cl)cc3)CC2)cn1C`, with -3.52% (inactive).
On to `CCCCn1c(N)c(N(CCOC)C(=O)c2cccc(OCc3ccccc3)c2)c(=O)[nH]c1=O`, for which the inhibition was -3.21% (inactive).
Then `CCOC(=O)N1CCN(C(=O)c2cc3c(-c4ccc(Cl)cc4)nn(C)c3s2)CC1`, with 5.45% (inactive).
Then `CN(C)CCN(C(=O)CN1C(=O)c2ccccc2C1=O)c1nc2cc3c(cc2s1)OCCO3`, with 12.4% (inactive); and `CCS(=O)(=O)N1CCC(N2CCN(c3ccccc3)CC2)CC1`, with 73.1% (active).
On to `O=C(CCN1CCN(C/C=C/c2ccccc2)CC1)Nc1cccc(F)c1`, for which the inhibition was -21% (inactive).
To `CCCn1c(N)c(C(=O)CSc2nnc3n2CCCCC3)c(=O)[nH]c1=O` belongs 3.63% (inactive); to `O=C(CCc1ccccc1)NNC(=O)c1ccc(Br)cc1`, -5.25% (inactive).
To `Cc1c(NC(=S)NC(=O)CCc2ccccc2)c(=O)n(-c2ccccc2)n1C` belongs 40.2% (active); to `CC(C)(COC(=O)Nc1ccccc1)COC(=O)Nc1ccccc1`, -9.72% (inactive); to `Cc1cccc(C)c1OCC(O)CN1CCCCC1` (centres undefined), 13.3% (inactive).
To `Cc1oc(-c2ccccc2F)nc1CS(=O)CC(=O)NCCN1CCCCC1C` (centres undefined) belongs -10.8% (inactive); to `COCC(=O)Nc1c(C(=O)N2CCCC2)oc2ccccc12`, -20% (inactive); to `Cc1occc1-c1nnc(SCC(=O)NC2CCCCC2)o1`, 6.65% (inactive).
Regarding `NS(=O)(=O)c1ccc(CCNC(=O)COC(=O)COc2cccc(C(F)(F)F)c2)cc1`, the inhibition was -7.34% (inactive).
As to `OCCC1CN(Cc2ccc(Oc3ncccn3)cc2)CCN1CCc1ccccc1` (centres undefined), the inhibition is -20.6% (inactive).
